We go through twelve compounds from PubChem BioAssay (NCATS).

Inconclusive results are not listed. Where a call stands in place of a potency, no number is given. Active and inactive are the calls of the source. Calls follow the shape of the dose curve; as a rule, active = well fitted inhibition curve with a large enough effect; inconclusive = small, poorly fitted or top-dose-only effect; inactive = flat fitted curve, though single readings scatter.

This assay is described as follows: P-glycoprotein substrates identified in KB-8-5-11 adenocarcinoma cell line, qHTS therapeutic library screen (AID 1346987). Also: nearly all actives have a fitted effect of over 65% in size. The gist of the method:
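Luminescence from CellTiter-Glo, read 5 min after addition, quantified survival of KB-8-5-11 (P-gp-overexpressing) cells exposed to compounds for 72 h. AC50 was derived from concentration-response curves.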
(In general: qHTS replaces the single test concentration by a dilution series.)
Potency is read from the fitted curve at half-maximal effect.

Take `CS(=O)(=O)OCCCNCCCOS(C)(=O)=O`: the Potency entry was “inactive”.
To `O=C(O)[C@@H](O)[C@H](O)[C@H](O)[C@@H](O)C(=O)O` (tested in a mixture with another compound) belongs “inactive”.
To `COc1cc(N2CCC(N)CC2)ccc1Nc1ncc(Cl)c(-c2c[nH]c3ccccc23)n1` belongs 4110 nM (active).
`CC(/C=C/C(=O)NO)=C\[C@@H](C)C(=O)c1ccc(N(C)C)cc1`: the Potency was 580 nM (active).
To `COCC(c1ccc(C(F)(F)F)cc1)N1CCN(C2(C)CCN(C(=O)c3c(C)ncnc3C)CC2)CC1C` (configuration not stated) belongs “inactive”; to `CCNC(=O)C#Cc1ccc2c(C(=Nc3ccc(CN(C)C)cc3)c3ccccc3)c(O)[nH]c2c1`, 651 nM (active).
To `CC(C)(C)c1ccc(C(=O)Nc2cn3cc(-n4ccnc4)ccc3n2)cc1` belongs “inactive”.
In the case of `CCC(C)c1ccc(NC(=O)Cn2cnc3c2c(=O)n(C)c(=O)n3C)cc1` (configuration not stated) it was “inactive”; in that of `C=CC(=O)N1CCC[C@@H](n2nc(-c3cccc(C(=O)Nc4ccc(C(C)C)c(C)c4)c3)c3c(N)ncnc32)C1`, “inactive”.
As for `O=S(=O)(N[C@H]1CCCC[C@@H]1N1CCOCC1)c1ccc(Cl)cc1`, the Potency result was “inactive”.
In the case of `CCCN1CCC=C(c2cc(-c3ccc(C)cc3)no2)C1` it was “inactive”; in that of `O=C(CCCN1CCC(n2c(=S)[nH]c3ccccc32)CC1)c1ccc(F)cc1`, 9200 nM (active).
